The list is not random: actives were taken first. Their share in the collection is about 6.3%.
Autofluor 339 – intrinsic fluorescence of library compounds, ex339/em460 – biochemical, MLSMR library, data from DPM-DC assay, artefact control, profiling panel; compound autofluorescence, ex339/em460 nm, NADH buffer; stronger effect = higher value; 1 = no-compound wells, NADH background; fluorescence fold increase at 10 µM; 65,000 tested, 5.5% active; AID 709;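 active means at 10 µM, mean starting fluorescence two-fold or more over control wells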;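 further: signal is the first read of a kinetic run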
DPM-DC inhibit – blocks S. pneumoniae diphosphomevalonate decarboxylase; AID 556; purified DPM-DC, PK/LDH coupled NADH fluorescence; 65,000 tested, 0.49% active; calls only at 10 µM;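 active means the 320 compounds with the highest percent inhibition in the single-dose primary screen, excluding strongly autofluorescent ones, cut at about 32% in these data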;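 further: kinetic rate of NADH fluorescence loss reporting ADP formed by the decarboxylase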
Spn PMK inh – S. pneumoniae PMK inhibition; purified PMK, PK/LDH-coupled NADH absorbance 340 nm; inhibition, % at 10 µM; 65,000 tested, 0.49% active;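 active means top-ranked compounds by inhibition in the single 10 µM screen, taking a fixed number of the strongest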
Abs 340nm – absorbance at 340 nm; compound absorbance at 340 nm, fold over control; fold change at 10 µM; 65,000 tested, under 10 active; AID 708;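 active means at 10 µM dose, initial 340 nm absorbance at least 2 fold that of control wells; inactive means change under 2 fold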;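 further: initial absorbance extrapolated from kinetic A340 decline of NADH oxidation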
Spn MK inh – S. pneumoniae mevalonate kinase inhibition | purified MK, PK/LDH-coupled NADH absorbance 340 nm | 65,000 tested, 0.48% active | inhibition, % at 10 µM;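 active means ranked among the strongest by inhibition in the single 10 µM screen, a fixed top-ranked set picked for dose follow-up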
NADH coupling – inhibitors of enzymes used to reach an NAD/NADH endpoint; coupled PK/LDH NADH assays, four targets; AID 774; 65,000 tested, 0.02% active; IC50, µM (top dose mostly 10 µM);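 active means single-dose screening hits from any of four coupled enzyme assays that gave an IC50 when retested across doses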;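 further: the DPM-DC format reads NADH fluorescence rather than 340 nm absorbance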
A number is an active result; 0 = inactive; - = not tested or not shown; + = active, no number.

SMILES | Autofluor 339 | DPM-DC inhibit | Spn PMK inh | Abs 340nm | Spn MK inh | NADH coupling
COc1ccc(CCn2c(N)c(C(=O)NCc3ccco3)c3nc4ccccc4nc32)cc1OC | 3.65 | - | 0 | 0 | 0 | 0
COc1cc(C2C(C#N)=C(C)NC3=C2C(=O)CC(C)(C)C3)cc(OC)c1O (stereo not given) | 0 | + | 0 | 0 | 0 | 0
COc1ccc(-c2ncc3ccccn23)cc1 | 3.2 | - | 0 | 0 | 0 | 0
Cc1ccc(-c2nnc3sc(-c4ccncc4)nn23)cc1 | 0 | 0 | 0 | 0 | 0 | 0
Cc1ccc(C2CC(c3cccs3)n3nc(N)nc3N2)cc1 (stereo not given) | 2.3 | - | 0 | 0 | 0 | 0
N#Cc1cn(-c2ccccc2)nc1-c1cc2ccccc2oc1=O | 2.35 | - | 0 | 0 | 0 | 0
CC1(C)CC2CC(C)(CN2C(=O)COC(=O)c2ccc(Cl)cc2N)C1 (stereo not given) | 4.22 | - | 0 | 0 | 0 | 0
CCOc1ccc2oc(-c3ccccc3)c(C(=O)N3CCN(CCO)CC3)c2c1 | 3.4 | - | 0 | 0 | 0 | 0
CCCN(CCC)CCCNC(=O)c1cn(CCOC)c(=O)c2c1c1ccccc1n2C | 3.5 | 0 | 0 | 0 | 0 | 0
O=C(Nc1ccc(N2CCOCC2)c(Cl)c1)C1CCCCC1 | 0 | 0 | 0 | 0 | 0 | 0
COc1ccc(-c2nnc(SCC(=O)NC(C)c3ccccc3)o2)cc1 (stereo not given) | 0 | 0 | 0 | 0 | 0 | 0
COc1cc2cc(C(c3nnnn3C3CCCCC3)N(C)C3CCCCC3)c(=O)[nH]c2cc1OC (stereo not given) | 0 | 0 | 0 | 0 | 0 | 0
Cc1oc(-c2ccccc2)cc1C(N)=O | 0 | 0 | 0 | 0 | 0 | 0
COCCNC(=O)C(c1ccc(C)o1)N(C(=O)c1snc(C(N)=O)c1N)c1cccc(C)c1 (stereo not given) | 2.51 | 0 | 0 | 0 | 0 | 0
CCOCCCNC(=O)C1CCN(S(=O)(=O)N2CC(C)CC(C)C2)CC1 (stereo not given) | 0 | 0 | 28 | 0 | 0 | 0
Cc1cc(C)n(-c2nc(NCCO)c3c4c(sc3n2)CCCC4)n1 | 0 | 0 | 0 | 0 | 0 | 0
O=C(NC12CC3CC(CC(C3)C1)C2)c1cc2nc(-c3ccco3)cc(C(F)(F)F)n2n1 | 2.9 | 0 | 0 | 0 | 0 | 0
CCOC(=O)C1CCN(S(=O)(=O)c2cc(Br)cc3c2N(C(C)=O)C(C)C3)CC1 (stereo not given) | 0 | 0 | 0 | 0 | 0 | 0
COc1ccc(-c2cc(C(F)(F)F)nc(SCC(=O)Nc3cc(C)on3)n2)cc1 | 3 | 0 | 0 | 0 | 0 | 0
CSc1nc(NCc2ccco2)c2c3c(sc2n1)CN(C)CC3 | 0 | 0 | 0 | 0 | 0 | 0
CN(C)c1nccc(Nc2ccccc2)c1C#N | 0 | 0 | 0 | 0 | 0 | 0
O=C(CSc1cccc2cccnc12)N1CCCC1 | 3.9 | - | 0 | 0 | 0 | 0
COc1ccc(-c2nnc(NC(=O)c3ccc(S(=O)(=O)N4CCc5ccccc5C4)cc3)o2)cc1 | 3.1 | 0 | 0 | 0 | 0 | 0
Cc1nnc2sc(-c3ccncc3)nn12 | 0 | 0 | 0 | 0 | 0 | 0
CC(=O)c1cccc(NC(=O)Nc2ccc(C(=O)N3CCCC3)cc2)c1 | 0 | 0 | 0 | 0 | 0 | 0
SMILES | Autofluor 339 | DPM-DC inhibit | Spn PMK inh | Abs 340nm | Spn MK inh | NADH coupling
Cc1ccc2cc3cc(C(=O)NCc4ccco4)oc3nc2c1 | 4.6 | - | 0 | 0 | 0 | 0
c1ccc(-n2nnnc2SCc2cn3cccnc3n2)cc1 | 5.01 | - | 0 | 0 | 0 | 0
Cc1ccc(OCC(=O)NCc2ccccn2)cc1 | 0 | 0 | 0 | 0 | 0 | 0
CCOC(=O)C1CCN(Cc2ccc(C(=O)OC)cc2)CC1 | 0 | 0 | 0 | 0 | 60 | 0
CCN1C(=O)c2ccc(-c3nc4ccccc4c(=O)o3)cc2C1=O | 2.2 | - | 0 | 0 | 0 | 0
COc1ccc(CNc2oc(COc3ccc(Cl)cc3)nc2C#N)cc1 | 0 | 0 | 0 | 0 | 0 | 0
CCOC(=O)CSC1=Nc2ccccc2C2=NC(CC(=O)NCc3ccccc3)C(=O)N12 (stereo not given) | 2.99 | 0 | 0 | 0 | 0 | 0
CCN(CC)S(=O)(=O)c1ccc2oc(SCc3ccc(F)cc3)nc2c1 | 0 | 0 | 0 | 0 | 0 | 0
COc1ccc2nc(NC(=O)c3ccc4ncsc4c3)sc2c1 | 2.19 | - | 0 | 0 | 0 | 0
COc1ccc(C(=O)N(CC(=O)NC(C)(C)C)c2ccc3c(c2)OCCO3)cc1OC | 0 | 0 | 0 | 0 | 0 | 0
Cc1c(Cl)cccc1Nc1ccccc1C(=O)O | 0 | 0 | 0 | 0 | 0 | 0
CC(C)(C)c1cc(Br)ccc1OCC(=O)Nc1ncn[nH]1 | 0 | 0 | 0 | 0 | 0 | 0
CCCCOc1ccc(C2CC(=O)N(C)C2=O)cc1 (stereo not given) | 0 | 0 | 0 | 0 | 0 | 0
CCOC(=O)CCCSc1nc2sc(C)c(C)c2c(=O)[nH]1 | 0 | 0 | 0 | 0 | 0 | 0
CCN1CCc2c(sc3c2c(NCc2ccco2)nc2nnnn23)C1 | 2.4 | 0 | 0 | 0 | 0 | 0
CCCN(CCC)c1nc2ccccc2nc1C(C#N)C(=O)OCCOC (stereo not given) | 0 | 0 | 0 | 0 | 0 | 0
CCOC(=O)c1nnn(-c2nonc2N)c1-c1cccs1 | 0 | 0 | 0 | 0 | 0 | 0
CCOC(=O)C1=C(C)Nc2nnnn2C1c1ccc(OC)c(Br)c1 (stereo not given) | 0 | 0 | 0 | 0 | 0 | 0
CCCN1CC=C2C(C#N)=C(N)C(C#N)(C#N)C(c3cccc(OC)c3OC)C2C1 (stereo not given) | 2.17 | 0 | 0 | 0 | 0 | 0
CCCCCNC(=O)c1ccc2c(=O)n(CC3CCCO3)c(=O)[nH]c2c1 (stereo not given) | 2.03 | 0 | 0 | 0 | 0 | 0
O=C(CCCSc1nc2sc3c(c2c(=O)[nH]1)CCC3)NCCCO | 0 | 0 | 0 | 0 | 0 | 0
CCn1c(COc2ccc(C)cc2)nnc1SCC(=O)Nc1ccc2c(c1)OCCO2 | 2.02 | 0 | 0 | 0 | 0 | 0
COC(=O)Cc1c(C)c2cc(Cl)c(OC(=O)c3ccco3)cc2oc1=O | 2.1 | - | 0 | 0 | 0 | 0
COC(=O)c1cc2nc(-c3ccc(OC)cc3)cc(C(F)(F)F)n2n1 | 2.2 | - | 0 | 0 | 0 | 0
COc1ccccc1-c1cc(C(=O)Nc2cccnc2)no1 | 0 | 0 | 0 | 0 | 0 | 0
O=C(c1ccco1)N1CCN(C(=O)c2cnn3c(C(F)(F)F)cc(-c4cccs4)nc23)CC1 | 3.6 | - | 0 | 0 | 0 | 0
Cc1nn(CCc2nn[nH]n2)c2nc(C(F)(F)F)cc(C(F)(F)F)c12 | 5 | - | 0 | 0 | 0 | 0
CCC1(C)Cc2c(sc3[nH]c(=O)[nH]c(=O)c23)CS1 (stereo not given) | 2.3 | - | 0 | 0 | 0 | 0
CCCCc1cc(=O)oc2c(CN3CCCC3)c(O)c(Cl)cc12 | 2.95 | - | 0 | 0 | 0 | 0

From PubChem BioAssay
